Test results as given in PubChem BioAssay (NCATS).
Results filed as inconclusive are left out. A call without a number means that no potency is given here. Active and inactive are the calls of the source. Calls follow the shape of the dose curve; as a rule, active = well fitted curve in the direction sought with a large enough effect; inconclusive = small, poorly fitted or top-dose-only effect, or another doubt; inactive = no such curve, though single readings can be large; an effect the other way counts as inactive or inconclusive.

Legend:
[1] = Cell Viability - LYMP1-003 - Assay at 24 hr (AID 963); conditions: LYMP1-003 lymphoblastoid cell viability; series mostly up to 92.2 µM
Summary of the method: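 Human lymphoblastoid LYMP1-003 cells (2500/well) were rested 5 hr at 37 C, then exposed to compounds in complete medium for 24 hr at 37 C. Cellular ATP was quantified by CellTiter-Glo luminescence, and AC50 values came from Hill fits of concentration-response data.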

[2] = Cell Viability - LYMP1-003 - Assay at 40 hr (AID 964); conditions: LYMP1-003 lymphoblastoid viability; series mostly up to 92.2 µM; also: nearly all actives have a fitted effect of over 60% in size
Summary of the method: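 Human lymphoblastoid LYMP1-003 cells, 2500/well in complete medium, rested 5 hr at 37 C, then exposed to compounds for 40 hr at 37 C. Viability read as intracellular ATP by CellTiter-Glo luminescence; AC50 from Hill fits of concentration-response data.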

[3] = Cell Viability - LYMP2-003 (AID 965); conditions: LYMP2-003 lymphoblastoid cell viability; series mostly up to 92.2 µM;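 also: cells exposed to compounds for 24 h before reading; nearly all actives have a fitted effect of over 50% in size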
Summary of the method: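 CellTiter-Glo luminescence quantified ATP loss after 24 h compound treatment of LYMP2-003 lymphoblastoid cells at 37 C. Titration series were fitted with the standard Hill equation to give AC50.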

[4] = Cell Viability - LYMP2-004 (AID 966); conditions: LYMP2-004 lymphoblastoid cell viability, qHTS; series mostly up to 92.2 µM; also: nearly all actives have a fitted effect of over 65% in size
Summary of the method: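 Human lymphoblastoid cells (2500/well) in complete medium were treated with compounds for 24 hr at 37 C, then intracellular ATP was measured by CellTiter-Glo luminescence. AC50 values came from Hill-equation fits of concentration-response data.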

[5] = Cell Viability - LYMP2-005 (AID 967); conditions: LYMP2-005 lymphoblastoid cell viability; series mostly up to 92.2 µM
Summary of the method: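 LYMP2-005 human lymphoblastoid cells (2500/well) were treated with compounds for 24 h at 37 C. Intracellular ATP was then measured by CellTiter-Glo luminescence after 30 min at room temperature. AC50 values came from Hill-equation fits of qHTS concentration-response data.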

[6] = Cell Viability - LYMP2-009 (AID 968); conditions: LYMP2-009 lymphoblastoid cell viability; series mostly up to 92.2 µM; also: nearly all actives have a fitted effect of over 55% in size
[7] = Cell Viability - LYMP2-011 (AID 969); conditions: LYMP2-011 lymphoblastoid cells viability; series mostly up to 92.2 µM; also: nearly all actives have a fitted effect of over 60% in size
Summary of the method: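 Human lymphoblastoid cells (2500/well) were plated in complete medium, preincubated 5 hr at 37 C, then exposed to compounds for 24 hr at 37 C. Intracellular ATP was read by CellTiter-Glo luminescence, and AC50 came from Hill-equation concentration-response fits.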

[8] = Cell Viability - LYMP2-015 (AID 971); conditions: LYMP2-015 lymphoblastoid cell viability; series mostly up to 92.2 µM; also: nearly all actives have a fitted effect of over 55% in size
Summary of the method: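 Human lymphoblastoid cells (2500/well) in complete medium were preincubated 5 hr at 37 C, then compound-treated 24 hr at 37 C. Intracellular ATP was read by CellTiter-Glo luminescence after 30 min at room temperature; AC50 came from Hill-equation concentration-response fits.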

[9] = Cell Viability - LYMP2-017 (AID 972); conditions: LYMP2-017 lymphoblastoid cell viability; series mostly up to 92.2 µM; also: nearly all actives have a fitted effect of over 55% in size
Summary of the method: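 Human lymphoblastoid cells (2500/well) were seeded in complete medium, held 5 hr at 37 C, then exposed to compounds for 24 hr at 37 C. Intracellular ATP was read by CellTiter-Glo luminescence after 30 min at room temperature, with AC50 values from Hill-equation fits.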

[10] = Cell Viability - LYMP2-019 (AID 973); conditions: LYMP2-019 lymphoblastoid cell line viability; series mostly up to 92.2 µM; also: nearly all actives have a fitted effect of over 55% in size
Summary of the method: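 Human lymphoblastoid cells were seeded at 2500 cells/well, preincubated 5 hr at 37 C, then exposed to compounds for 24 hr at 37 C in complete medium. Intracellular ATP was measured by CellTiter-Glo luminescence; AC50 from Hill fits.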
Potency is read from the fitted curve at half-maximal effect.

| Structure (SMILES) | Potency [1] | Potency [2] | Potency [3] | Potency [4] | Potency [5] | Potency [6] | Potency [7] | Potency [8] | Potency [9] | Potency [10] |
| --- | --- | --- | --- | --- | --- | --- | --- | --- | --- | --- |
| CC1=NN(c2ccccc2)C(=O)C1 | inactive | inactive | inactive | inactive | inactive | inactive | inactive | inactive | inactive | inactive |
| Cc1cc(NS(=O)(=O)c2ccc(N)cc2)no1 | inactive | inactive | inactive | inactive | inactive | inactive | inactive | inactive | inactive | inactive |
| C[C@]12C=CC(=O)C=C1CC[C@@H]1[C@@H]2C(=O)C[C@@]2(C)[C@H]1CC[C@]2(O)C(=O)CO | inactive | inactive | inactive | inactive | inactive | inactive | inactive | inactive | inactive | inactive |
| NC(N)=NC(N)=NCCc1ccccc1 | inactive | inactive | inactive | – | – | inactive | inactive | – | inactive | – |
| O=C(N[C@H](CO)[C@H](O)c1ccc([N+](=O)[O-])cc1)C(Cl)Cl | inactive | inactive | inactive | inactive | inactive | inactive | inactive | inactive | inactive | inactive |
| Cc1ccnc2c1NC(=O)c1cccnc1N2C1CC1 | inactive | inactive | inactive | inactive | inactive | inactive | inactive | inactive | inactive | inactive |
| Cc1nnc(NS(=O)(=O)c2ccc(N)cc2)s1 | inactive | inactive | inactive | inactive | inactive | inactive | inactive | inactive | inactive | inactive |
| Cc1ncc([N+](=O)[O-])n1CCO | inactive | inactive | inactive | inactive | inactive | inactive | inactive | inactive | inactive | inactive |
| COc1ccc2cc3[n+](cc2c1OC)CCc1cc2c(cc1-3)OCO2 | inactive | – | inactive | inactive | – | – | inactive | – | – | – |
| O=C(O)c1cc(=O)[nH]c(=O)[nH]1 | inactive | inactive | inactive | inactive | inactive | inactive | inactive | inactive | inactive | inactive |
| N=C(N)c1ccc(OCCCCCOc2ccc(C(=N)N)cc2)cc1 | inactive | 39.8 µM (active) | inactive | inactive | – | inactive | – | – | – | – |
| Cc1noc(NS(=O)(=O)c2ccc(N)cc2)c1C | inactive | inactive | inactive | inactive | inactive | inactive | inactive | inactive | inactive | inactive |
| CN(C)c1ccc(C(=C2C=CC(=[N+](C)C)C=C2)c2ccc(N(C)C)cc2)cc1 | 7.94 µM (active) | 2.51 µM (active) | 3.16 µM (active) | 1.58 µM (active) | 2.51 µM (active) | 2.51 µM (active) | 2.51 µM (active) | 2.51 µM (active) | 3.98 µM (active) | 3.16 µM (active) |
| NNC(=O)c1ccncc1 | inactive | inactive | inactive | inactive | inactive | inactive | inactive | inactive | inactive | inactive |
| CC[C@H](C)C(=O)O[C@H]1C[C@@H](C)C=C2C=C[C@H](C)[C@H](CC[C@@H]3C[C@@H](O)CC(=O)O3)[C@H]21 | inactive | – | – | – | – | inactive | inactive | inactive | inactive | inactive |
| CCc1cc(C(N)=S)ccn1 | inactive | inactive | inactive | inactive | inactive | inactive | inactive | inactive | inactive | inactive |
